Source: PubChem BioAssay (Tox21)
Unmarked numbers belong to inactive results. Results filed as inconclusive are left out. Entries that show only a call come without a potency. Active and inactive are the calls of the source. Unless noted, the call rests on the fitted dose curve.

experiment: qHTS assay to identify small molecule agonists of H2AX - cell viability counter screen (AID 1224847); settings: CHO-K1 viability, CellTiter-Glo luminescence, 3 h; series mostly up to 154 µM; further: nearly all actives have a fitted effect of over 30% in size; further: potency means the concentration at half of the fitted maximal effect
In short: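 Viability of CHO-K1 (wild type) cells after 3 hr compound exposure was measured by CellTiter-Glo luminescence.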

**Q.** For CCC(C)COC(C)=O (configuration not stated), which Potency is on record?
**A.** inactive

**Q.** Which Potency does the source give for CN(C)CCC=C1c2ccccc2C=Cc2ccccc21 here?
**A.** inactive

**Q.** Which Potency does the source give for C1COC1 here?
**A.** inactive

**Q.** With O=Cc1c2ccccc2c(Cl)c2ccccc12 as the compound, how does the Potency read?
**A.** inactive

**Q.** Which Potency does the source give for CC(C)(O)c1ccc(CNC(=O)c2cccnc2Oc2ccc3nonc3c2)cc1 here?
**A.** inactive

**Q.** For C=COCC(C)C, which Potency is on record?
**A.** inactive

**Q.** With C[C@]1(Cn2ccnn2)[C@H](C(=O)O)N2C(=O)C[C@H]2S1(=O)=O as the compound, how does the Potency read?
**A.** inactive

**Q.** Which Potency does the source give for Cc1cc(C)cc(N)c1 here?
**A.** inactive

**Q.** Which Potency does the source give for CC1CC(OC(=O)C(O)c2ccccc2)CC(C)(C)N1C (configuration not stated) here?
**A.** inactive

**Q.** Which Potency does the source give for CCCCN(CCCC)C(C(N)=O)c1ccc(OC)cc1 (configuration not stated) here?
**A.** inactive

**Q.** Which Potency does the source give for COC(=O)C1=C(C)NC(C)=C(C(=O)O[C@@H]2CCCN(Cc3ccccc3)C2)[C@@H]1c1cccc([N+](=O)[O-])c1 here?
**A.** inactive

**Q.** With CC[N+](CC)(CCNC(=O)C(=O)NCC[N+](CC)(CC)Cc1ccccc1Cl)Cc1ccccc1Cl as the compound, how does the Potency read?
**A.** inactive

**Q.** With Cc1cscn1 as the compound, how does the Potency read?
**A.** inactive

**Q.** With CN1C(=O)OC(C)(C)C1=O as the compound, how does the Potency read?
**A.** inactive

**Q.** With CC(C)C(O)(c1ccc(OC(F)(F)F)cc1)c1cncnc1 (configuration not stated) as the compound, how does the Potency read?
**A.** inactive

**Q.** Which Potency does the source give for NC1[C@H]2CN(c3nc4c(cc3F)c(=O)c(C(=O)O)cn4-c3ccc(F)cc3F)C[C@@H]12 (some centres not stated) here?
**A.** inactive

**Q.** Which Potency does the source give for CCCCCCCCCCCCCCN(CCO)CCO here?
**A.** 89.8 µM (active)

**Q.** For O=C(O)CCc1nc(-c2ccccc2)c(-c2ccccc2)o1, which Potency is on record?
**A.** inactive

**Q.** Which Potency does the source give for CC=C(Cl)Cl here?
**A.** inactive

**Q.** Which Potency does the source give for CN1C(=O)N(c2ccccc2Br)Cc2cnc(Nc3ccc4c(c3)OCC(CO)O4)nc21 (configuration not stated) here?
**A.** 31.8 µM (active)

**Q.** Which Potency does the source give for CCCCC(CC)COP(=O)(O)O (configuration not stated) here?
**A.** inactive

**Q.** Which Potency does the source give for C1C[C@@H]2[C@H]3CC[C@H](C3)[C@@H]2C1 here?
**A.** inactive

**Q.** With CC/C=C1/OC(=O)c2ccccc21 as the compound, how does the Potency read?
**A.** inactive

**Q.** With CNC(=O)c1cnn(-c2nc(N)c3ncn([C@@H]4O[C@H](CO)[C@@H](O)[C@H]4O)c3n2)c1 as the compound, how does the Potency read?
**A.** inactive

**Q.** Which Potency does the source give for COc1cc(C(=O)NCCCCCC(=O)O)cc(OC)c1OC here?
**A.** inactive

**Q.** Which Potency does the source give for CN1CCCN=C1COC(=O)C(O)(c1ccccc1)C1CCCCC1 (configuration not stated) here?
**A.** inactive

**Q.** With CCCCCC[C@@H](O)C/C=C\CCCCCCCC(=O)O as the compound, how does the Potency read?
**A.** inactive

**Q.** For COc1ncnc(NS(=O)(=O)c2ccc(N)cc2)c1OC, which Potency is on record?
**A.** inactive

**Q.** For CCOC(=O)c1ccc(OCCN2C[C@H](O)[C@@H](O)[C@H](O)[C@H]2CO)cc1, which Potency is on record?
**A.** inactive

**Q.** For Nc1nnc(-c2ccc([N+](=O)[O-])o2)o1, which Potency is on record?
**A.** inactive

**Q.** With CC(CCC(=O)O)C(=O)O (configuration not stated) as the compound, how does the Potency read?
**A.** inactive

**Q.** With COc1cc(Nc2c(C#N)cnc3cc(OCCCN4CCN(C)CC4)c(OC)cc23)c(Cl)cc1Cl as the compound, how does the Potency read?
**A.** 55.2 µM (active)

experiment: qHTS assay to identify small molecule antagonists of the estrogen related receptor (ERR) signaling pathway from Tox21 library (AID 1224848; active means well fitted inhibition curve with a large enough effect in the repeat runs; further: nearly all actives have a fitted effect of over 50% in size; further: potency means the concentration at half of the fitted maximal effect); settings: ERR reporter cell line, luciferase antagonist mode, 18 h; series mostly up to 92.4 µM
In short: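 Cells: ERR line, 2,000/well; 6 h preincubation 37 C/5% CO2. Cpd in DMSO via pin tool; 18 h, 37 C. ONE-Glo, 30 min RT, luminescence.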

**Q.** Which Potency does the source give for CCC(C)COC(C)=O (configuration not stated) here?
**A.** inactive

**Q.** With CN(C)CCC=C1c2ccccc2C=Cc2ccccc21 as the compound, how does the Potency read?
**A.** inactive

**Q.** Which Potency does the source give for O=Cc1c2ccccc2c(Cl)c2ccccc12 here?
**A.** 9.45 µM (active)

**Q.** With CC(C)(O)c1ccc(CNC(=O)c2cccnc2Oc2ccc3nonc3c2)cc1 as the compound, how does the Potency read?
**A.** 54.5 µM (active)

**Q.** With C=COCC(C)C as the compound, how does the Potency read?
**A.** inactive

**Q.** Which Potency does the source give for CC1CC(OC(=O)C(O)c2ccccc2)CC(C)(C)N1C (configuration not stated) here?
**A.** inactive

**Q.** With COC(=O)C1=C(C)NC(C)=C(C(=O)O[C@@H]2CCCN(Cc3ccccc3)C2)[C@@H]1c1cccc([N+](=O)[O-])c1 as the compound, how does the Potency read?
**A.** 23.7 µM (active)

**Q.** For CC(C)=CCC/C(C)=C/CC/C(C)=C/CCC(=O)OC/C=C(\C)CCC=C(C)C, which Potency is on record?
**A.** inactive

**Q.** With CC[N+](CC)(CCNC(=O)C(=O)NCC[N+](CC)(CC)Cc1ccccc1Cl)Cc1ccccc1Cl as the compound, how does the Potency read?
**A.** inactive

**Q.** With CC(C)c1nc(CN(C)C(=O)N[C@H](C(=O)N[C@@H](Cc2ccccc2)C[C@H](O)[C@H](Cc2ccccc2)NC(=O)OCc2cncs2)C(C)C)cs1 as the compound, how does the Potency read?
**A.** 21.1 µM (active)

**Q.** For CN1C(=O)OC(C)(C)C1=O, which Potency is on record?
**A.** inactive

**Q.** For NC1[C@H]2CN(c3nc4c(cc3F)c(=O)c(C(=O)O)cn4-c3ccc(F)cc3F)C[C@@H]12 (some centres not stated), which Potency is on record?
**A.** inactive

**Q.** For CCCCCCCCCCCCCCN(CCO)CCO, which Potency is on record?
**A.** 61.1 µM (active)

**Q.** For O=C(O)CCc1nc(-c2ccccc2)c(-c2ccccc2)o1, which Potency is on record?
**A.** inactive

**Q.** For CN1C(=O)N(c2ccccc2Br)Cc2cnc(Nc3ccc4c(c3)OCC(CO)O4)nc21 (configuration not stated), which Potency is on record?
**A.** 8.63 µM (active)

**Q.** For CC/C=C1/OC(=O)c2ccccc21, which Potency is on record?
**A.** inactive

**Q.** Which Potency does the source give for COc1cc(C(=O)NCCCCCC(=O)O)cc(OC)c1OC here?
**A.** inactive

**Q.** For CN1CCCN=C1COC(=O)C(O)(c1ccccc1)C1CCCCC1 (configuration not stated), which Potency is on record?
**A.** inactive

**Q.** With CCCCCC[C@@H](O)C/C=C\CCCCCCCC(=O)O as the compound, how does the Potency read?
**A.** inactive

**Q.** With COc1ncnc(NS(=O)(=O)c2ccc(N)cc2)c1OC as the compound, how does the Potency read?
**A.** inactive

**Q.** For CC(CCC(=O)O)C(=O)O (configuration not stated), which Potency is on record?
**A.** inactive

experiment: qHTS assay to identify small molecule agonists of the estrogen related receptor (ERR) signaling pathway from Tox21 library (AID 1224849); settings: ERR reporter cell line, ONE-Glo luciferase, 18 h; at 92.4 µM (top of the series) unless noted; further: nearly all actives have a fitted effect of over 15% in size
In short: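 Screening used an NTP-provided ERR luciferase cell line. Compounds in DMSO were added 6 h after seeding and left 18 h at 37 C before a 30 min ONE-Glo step and luminescence reading.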

**Q.** For CCC(C)COC(C)=O (configuration not stated), which activity change, positive = activation is on record?
**A.** 1.45%

**Q.** Which activity change, positive = activation does the source give for CN(C)CCC=C1c2ccccc2C=Cc2ccccc21 here?
**A.** -12.5% [at 42.5 µM]

**Q.** Which activity change, positive = activation does the source give for O=Cc1c2ccccc2c(Cl)c2ccccc12 here?
**A.** -33.4% [at 42.5 µM]

**Q.** Which activity change, positive = activation does the source give for CC(C)(O)c1ccc(CNC(=O)c2cccnc2Oc2ccc3nonc3c2)cc1 here?
**A.** -39.3%

**Q.** With COc1ccccc1Oc1c(NS(=O)(=O)c2ccc(C(C)(C)C)cc2)nc(-c2ncccn2)nc1OCCO as the compound, how does the activity change, positive = activation read?
**A.** -21.1% [at 42.5 µM]

**Q.** With C=COCC(C)C as the compound, how does the activity change, positive = activation read?
**A.** -0.119%

**Q.** Which activity change, positive = activation does the source give for C[C@@H]1CN(CCCn2c3ccccc3c3ccccc32)C[C@H](C)N1 here?
**A.** -72.9% [at 42.5 µM]

**Q.** For CC1CC(OC(=O)C(O)c2ccccc2)CC(C)(C)N1C (configuration not stated), which activity change, positive = activation is on record?
**A.** -3.41% [at 42.5 µM]

**Q.** Which activity change, positive = activation does the source give for COC(=O)C1=C(C)NC(C)=C(C(=O)O[C@@H]2CCCN(Cc3ccccc3)C2)[C@@H]1c1cccc([N+](=O)[O-])c1 here?
**A.** -34.6% [at 42.5 µM]

**Q.** With CC(C)=CCC/C(C)=C/CC/C(C)=C/CCC(=O)OC/C=C(\C)CCC=C(C)C as the compound, how does the activity change, positive = activation read?
**A.** -0.27% [at 42.5 µM]

**Q.** For CC[N+](CC)(CCNC(=O)C(=O)NCC[N+](CC)(CC)Cc1ccccc1Cl)Cc1ccccc1Cl, which activity change, positive = activation is on record?
**A.** 8.73% [at 42.5 µM]

**Q.** With CC(C)c1nc(CN(C)C(=O)N[C@H](C(=O)N[C@@H](Cc2ccccc2)C[C@H](O)[C@H](Cc2ccccc2)NC(=O)OCc2cncs2)C(C)C)cs1 as the compound, how does the activity change, positive = activation read?
**A.** -41.1% [at 42.5 µM]

**Q.** Which activity change, positive = activation does the source give for CN1C(=O)OC(C)(C)C1=O here?
**A.** 4.82%

**Q.** With Cc1cccc(N(C)C(=S)Oc2ccc3c(c2)CCC3)c1 as the compound, how does the activity change, positive = activation read?
**A.** -21.2% [at 42.5 µM]

**Q.** Which activity change, positive = activation does the source give for NC1[C@H]2CN(c3nc4c(cc3F)c(=O)c(C(=O)O)cn4-c3ccc(F)cc3F)C[C@@H]12 (some centres not stated) here?
**A.** 59.2% [at 42.5 µM] (active)

**Q.** Which activity change, positive = activation does the source give for CCCCCCCCCCCCCCN(CCO)CCO here?
**A.** -78.9%

**Q.** Which activity change, positive = activation does the source give for O=C(O)CCc1nc(-c2ccccc2)c(-c2ccccc2)o1 here?
**A.** -3.38% [at 42.5 µM]

**Q.** Which activity change, positive = activation does the source give for CN1C(=O)N(c2ccccc2Br)Cc2cnc(Nc3ccc4c(c3)OCC(CO)O4)nc21 (configuration not stated) here?
**A.** -69.6%

**Q.** For CC/C=C1/OC(=O)c2ccccc21, which activity change, positive = activation is on record?
**A.** -1.59%

**Q.** With COc1cc(C(=O)NCCCCCC(=O)O)cc(OC)c1OC as the compound, how does the activity change, positive = activation read?
**A.** 1.72% [at 42.5 µM]

**Q.** Which activity change, positive = activation does the source give for CN1CCCN=C1COC(=O)C(O)(c1ccccc1)C1CCCCC1 (configuration not stated) here?
**A.** 6.85% [at 42.5 µM]

**Q.** Which activity change, positive = activation does the source give for CCCCCC[C@@H](O)C/C=C\CCCCCCCC(=O)O here?
**A.** -0.13%

**Q.** With COc1ncnc(NS(=O)(=O)c2ccc(N)cc2)c1OC as the compound, how does the activity change, positive = activation read?
**A.** 1.61% [at 42.5 µM]

**Q.** For CC(CCC(=O)O)C(=O)O (configuration not stated), which activity change, positive = activation is on record?
**A.** 3.47%
